Assay results: PubChem BioAssay AID2479 (National Center for Advancing Translational Sciences (NCATS), 2010)
Results filed as inconclusive are left out. Activity calls are given as the source filed them. Calls come from the whole dose curve.

molecular target: Thyroid hormone receptor beta (Homo sapiens) (UniProt P10828); assay: Gene Reporter Secondary Assay for Inhibitors of the Interaction of Thyroid Hormone Receptor and Steroid Receptor Coregulator 2 in a Thyroid Receptor Assay; details: WRO cells TRb DR4-TRE luciferase reporter, T3, 20 h
Source text: NIH Molecular Libraries Probe Production Network [MLPCN] NIH Chemical Genomics Center [NCGC] MLPCN Grant: DK058080 Assay Provider: R. Kip Guy, St. Jude Children's Research Hospital NCGC Assay Overview: Thyroid receptor (TR) regulates many homeostatic processes including basal metabolism, cardiovascular function, body weight, and lipid trafficking. TR modulators are potential therapeutics for obesity and hyperlipidemias but current thyroid analogs have undesirable side effects, particularly cardiac stimulation. This secondary assay characterized compounds identified in the qHTS for Inhibitors of the Interaction of Thyroid Hormone Receptor and Steroid Receptor Coregulator 2 (PubChem AID 1485). The human follicular thyroid carcinoma cell line WRO (kindly provided by Dr. M. D. Ringel) stably expresses TRb and a luciferase reporter gene fused to TR response element. The addition of T3 ligand elevates expression of the TRE luciferase reporter (DR4-TRE-luc).
NCGC Assay Protocol Summary: Cells were maintained in RPMI 1640 culture medium supplemented with 10% heat-inactivated FBS, 0.33 mg/ml hygromycin, 0.33 mg/ml geneticin, 50 units/ml penicillin, 50 ug/ml streptomycin. Cells were harvested and resuspended at 330,000 cells/ml in assay medium (50% DMEM 50% F-12 medium without Phenol-Red (Cellgro #16-405-CV), L-glutamine, 10% heat inactivated and charcoal treated FBS, 100 uM non-essential amino acid, 50 units/ml penicillin, 50 ug/ml streptomycin). Cells were dispensed at 8,000 cells/25 ul/well into 384 well plates (Corning 3917) and incubated 12 hr at 37 C and 5% CO2. Following transfer of 130 nL compound (ranging from 0.2 to 52 uM) and T3 (100 nM final concentration), the plates were incubated 20 hr incubation at 37 C and 5% CO2. Plates were then equilibrated at ambient temperature for 30 min, 25 ul of Bright-Glo (Promega) was added and luminescence was detected by an EnVision (PerkinElmer).

Chain of Thyroid hormone receptor beta (Homo sapiens) (P10828 whole entry, looked up): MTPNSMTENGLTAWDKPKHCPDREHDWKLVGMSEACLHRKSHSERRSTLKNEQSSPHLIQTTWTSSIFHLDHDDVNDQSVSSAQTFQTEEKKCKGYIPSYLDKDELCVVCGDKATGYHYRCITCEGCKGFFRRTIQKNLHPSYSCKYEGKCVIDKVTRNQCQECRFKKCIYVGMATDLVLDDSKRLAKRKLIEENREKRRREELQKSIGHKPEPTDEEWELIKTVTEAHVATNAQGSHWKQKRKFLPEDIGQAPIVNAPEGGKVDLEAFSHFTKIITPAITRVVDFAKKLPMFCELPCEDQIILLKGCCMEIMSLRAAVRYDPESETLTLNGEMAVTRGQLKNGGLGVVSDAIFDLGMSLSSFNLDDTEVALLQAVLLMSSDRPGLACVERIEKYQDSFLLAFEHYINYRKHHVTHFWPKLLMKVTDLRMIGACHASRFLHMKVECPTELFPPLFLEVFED

Compound	outcome	Potency
O=C(COC(=O)c1ccc2ncsc2c1)NC(=O)C1CCCCC1	inactive	
CS(=O)(=O)c1ccc(C(=O)OCC(=O)N2CC(=O)Nc3ccccc32)cc1[N+](=O)[O-]		15.8 µM (active)
CS(=O)(=O)c1ccc(C(=O)OCC(=O)NCC2CCCO2)cc1[N+](=O)[O-] (centres undefined)		15.2 µM (active)
CC1(C)C2CCC1(C)C(NC(=O)COC(=O)c1ccc(S(C)(=O)=O)c([N+](=O)[O-])c1)C2 (centres undefined)		12.9 µM (active)
O=C(COC(=O)c1cccc([N+](=O)[O-])c1Cl)NC1C2CC3CC(C2)CC1C3 (centres undefined)	inactive	
CCN1CCN(C(=O)COC(=O)c2ccc(S(C)(=O)=O)c([N+](=O)[O-])c2)C(C)C1 (centres undefined)		23.5 µM (active)
CCN1CCN(C(=O)COC(=O)c2ccc(S(C)(=O)=O)c([N+](=O)[O-])c2)CC1C (centres undefined)		26.3 µM (active)
CC1CCCCN1C(=O)COC(=O)c1ccc(S(C)(=O)=O)c([N+](=O)[O-])c1 (centres undefined)		12.6 µM (active)
CN1CCN(C(=O)COC(=O)c2ccc(S(C)(=O)=O)c([N+](=O)[O-])c2)CC1		33.9 µM (active)
CS(=O)(=O)c1ccc(C(=O)OCC(=O)Nc2cc(C(F)(F)F)ccc2Cl)cc1[N+](=O)[O-]		22.7 µM (active)
CS(=O)(=O)c1ccc(C(=O)OCC(=O)N2Cc3ccccc3C2)cc1[N+](=O)[O-]		12.6 µM (active)
CS(=O)(=O)c1ccc(C(=O)OCC(=O)N2CCCC2)cc1[N+](=O)[O-]		17.7 µM (active)
O=C(COC(=O)c1ccc(Cl)c([N+](=O)[O-])c1)NC1C2CC3CC(C2)CC1C3 (centres undefined)	inactive	
CS(=O)(=O)c1ccc(C(=O)OCC(=O)N2CCc3ccccc32)cc1[N+](=O)[O-]		18.6 µM (active)
Cc1ccc(F)cc1NC(=O)COC(=O)c1ccc(S(C)(=O)=O)c([N+](=O)[O-])c1		17.9 µM (active)
C[S+](=O)([O-])c1ccc(C(=O)OCC(=O)N2CCN([S+](C)(=O)[O-])CC2)cc1[N+](=O)[O-]	inactive	
C[S+](=O)([O-])c1ccc(C(=O)OCC(=O)NC2C3CC4CC(C3)CC2C4)cc1 (centres undefined)	inactive	

Compound	outcome	Potency
CS(=O)(=O)c1ccc(C(=O)OCC(=O)N2CCOCC2)cc1[N+](=O)[O-]		23 µM (active)
CC(=O)c1cccc(NC(=O)C(C)OC(=O)c2ccc(S(C)(=O)=O)c([N+](=O)[O-])c2)c1 (centres undefined)		14.9 µM (active)
O=C(COC(=O)c1ccc(F)c([N+](=O)[O-])c1)NC1C2CC3CC(C2)CC1C3 (centres undefined)	inactive	
O=C(COC(=O)c1ccc(C(F)(F)F)cc1)NC(=O)C1CCCCC1	inactive	
CC(=O)Nc1cccc(C(=O)OCC(=O)NC(=O)C2CCCCC2)c1	inactive	
Cc1ccccc1NC(=O)COC(=O)c1ccc(S(C)(=O)=O)c([N+](=O)[O-])c1		22.9 µM (active)
O=C(COC(=O)c1cc([N+](=O)[O-])ccc1F)NC1C2CC3CC(C2)CC1C3 (centres undefined)	inactive	
Cc1cc(C(=O)OCC(=O)NC(=O)C2CCCCC2)ccc1[N+](=O)[O-]	inactive	
CCN(CC)C(=O)COC(=O)c1ccc(S(C)(=O)=O)c([N+](=O)[O-])c1		16.8 µM (active)
COc1cccc(CNC(=O)COC(=O)c2ccc(S(C)(=O)=O)c([N+](=O)[O-])c2)c1		21.5 µM (active)
CS(=O)(=O)c1ccc(-c2nnc(-c3ccccc3)o2)cc1[N+](=O)[O-]		15.7 µM (active)
C[S+](=O)([O-])c1ccc(C(=O)OCC(=O)N2CCNC(=O)C2)cc1[N+](=O)[O-]	inactive	
CC(=O)N1CCN(C(=O)COC(=O)c2ccc([S+](C)(=O)[O-])c([N+](=O)[O-])c2)CC1	inactive	
O=C(COC(=O)c1cccc([N+](=O)[O-])c1)NC1C2CC3CC(C2)CC1C3 (centres undefined)	inactive	
CS(=O)(=O)c1ccc(C(=O)OCC(=O)NC(=O)NC2CCCCC2)cc1[N+](=O)[O-]		12.7 µM (active)
CS(=O)(=O)c1ccc(-c2nnc(-c3ccccc3)s2)cc1[N+](=O)[O-]		11.1 µM (active)
O=C(COC(=O)c1cc([N+](=O)[O-])ccc1Cl)NC1C2CC3CC(C2)CC1C3 (centres undefined)	inactive	
